Sm TGR block – S. mansoni TGR enzyme inhibition; Q962Y6; purified TGR, DTNB reduction, TNB absorbance 405 nm; Potency, µM (titrated, usually from 114 µM), without a hit: at the top dose activity change, negative = inhibition, usual class: inhibitors; 360,000 tested, 3% active; AID 485364; also: nearly all actives have a fitted effect of over 60% in size
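First, TGR (20 nM dispensed) and NADPH were mixed with compound. Second, a 15 min room-temperature incubation followed. Third, further NADPH and then DTNB were added to start the reaction. Finally, TNB absorbance was monitored kinetically.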
AmpC detergent – inhibitors of E. coli AmpC beta-lactamase with detergent | 370,000 tested, 0.041% active | Potency, µM (series often up to 114 µM), for the others: at the highest dose activity change, negative = inhibition, usual class: inhibitors | AmpC hydrolysis of nitrocefin, absorbance 480 nm, 0.01% Triton | AID 485294;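 also: 0% = no-compound wells and -100% = no-enzyme wells; nearly all actives have a fitted effect of over 25% in size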
Target sequence (P00811 whole entry, looked up): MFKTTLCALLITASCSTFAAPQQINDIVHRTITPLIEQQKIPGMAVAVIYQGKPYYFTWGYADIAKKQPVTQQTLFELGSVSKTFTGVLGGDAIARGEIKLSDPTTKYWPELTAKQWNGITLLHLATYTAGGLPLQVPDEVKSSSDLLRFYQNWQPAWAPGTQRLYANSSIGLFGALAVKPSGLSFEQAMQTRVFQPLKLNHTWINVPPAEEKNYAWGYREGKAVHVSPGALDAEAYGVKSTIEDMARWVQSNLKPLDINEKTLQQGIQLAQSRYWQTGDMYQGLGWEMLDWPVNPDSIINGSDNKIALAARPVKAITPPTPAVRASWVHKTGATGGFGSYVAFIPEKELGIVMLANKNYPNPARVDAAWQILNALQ
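20 mM phosphate pH 7.0 + 0.01% (detergent screen) or 0.0001% Triton X-100; 5.3 nM AmpC reagent; cpd preinc 15 min RT; nitrocefin (800 uM stock) to start; A480 q20 s × 4 min; Activity was normalised to no-enzyme and no-compound control wells.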
Giardia FBPA inh – Giardia lamblia aldolase inhibition; purified Giardia FBPA; Potency, µM (series often up to 59.6 µM), for inactives: at the top dose activity, negative = inhibition, most hits filed as inhibitors; 290,000 tested, 0.71% active; AID 2451; also: nearly all actives have a fitted effect of over 55% in size
Target sequence (A8B2U2 whole entry, looked up): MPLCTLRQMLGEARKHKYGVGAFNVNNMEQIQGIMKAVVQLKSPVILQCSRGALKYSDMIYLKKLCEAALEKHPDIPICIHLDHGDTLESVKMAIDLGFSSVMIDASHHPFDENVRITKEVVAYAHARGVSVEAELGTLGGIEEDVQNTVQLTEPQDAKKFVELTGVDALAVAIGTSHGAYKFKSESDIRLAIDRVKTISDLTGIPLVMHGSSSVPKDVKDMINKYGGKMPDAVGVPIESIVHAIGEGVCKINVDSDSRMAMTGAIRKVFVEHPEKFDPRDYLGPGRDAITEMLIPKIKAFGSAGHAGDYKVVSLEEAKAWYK
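Giardia FBPA (40 nM reagent) was preincubated 10 min at RT with compound (up to 57.5 uM final), then substrate plus GAPDH/TPI/NAD/arsenate coupling system with diaphorase/resazurin was added; resorufin fluorescence (525/598 nm) was read after 20 min.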
AmpC no deterg – AmpC beta-lactamase inhibition without detergent. P00811. AmpC nitrocefin hydrolysis, absorbance 480 nm, 0.0001% Triton. Potency, µM (highest dose often 57.1 µM), inactives show at the highest dose activity change, negative = inhibition, actives largely listed as inhibitors. 330,000 tested, 0.52% active;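 also: plate controls were no compound for no effect and no enzyme for full effect; nearly all actives have a fitted effect of over 20% in size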
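20 mM phosphate pH 7.0 + 0.01% (detergent screen) or 0.0001% Triton X-100; 5.3 nM AmpC reagent; cpd preinc 15 min RT; nitrocefin (800 uM stock) to start; A480 q20 s × 4 min; Activity was normalised to no-enzyme and no-compound control wells.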
RE007 growth inh – less growth of the S. pombe RE007 Vpr strain | Potency, µM (titrated, usually from 92.2 µM), for inactives: top-dose activity change, negative = less growth, usual class: inhibitors | AID 651644 | S. pombe RE007 Vpr strain, BacTiter-Glo ATP luminescence, 24 h | 360,000 tested, 0.21% active; active = well fitted falling curve with a large enough effect; inconclusive = small, poorly fitted or top-dose-only effect; inactive = no such curve, though single readings can be large or run the other way; also: nearly all actives have a fitted effect of over 50% in size
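Fission yeast strain RE007, carrying one chromosomally integrated HIV-1 vpr copy, was seeded at OD 0.01 in PMG+AL medium with 23 nL pinned compound. After 24 h at 30 °C and 99% humidity, viability was read by BacTiter-Glo luminescence.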
* hit, by the source's call; ? = inconclusive; nt = not tested or not shown; [ ] = dose if it differs, or a comment. Rows were chosen to be rich in hits. Some 3.4% of all compounds tested hit in one or more screens of this group. Unless noted, calls follow the shape of the dose curve; as a rule, active = well fitted curve in the direction sought with a large enough effect; inconclusive = small, poorly fitted or top-dose-only effect, or another doubt; inactive = no such curve, though single readings can be large; an effect the other way counts as inactive or inconclusive. Unless noted, % is scaled to controls: 0 for no effect and ±100 for the full control effect; potency is read from the fitted curve at half-maximal effect.

SMILES	Sm TGR block	AmpC detergent	Giardia FBPA inh	AmpC no deterg	RE007 growth inh
O=C(CN1C(=O)/C(=C/c2ccco2)SC1=S)Nc1ccc(O)c(C(=O)O)c1	14µM*	-5%	nt	-31%	1%
Cc1ccc(/C=N/c2sc3c(c2C(N)=O)CCCC3)o1	22µM*	-1%	-13%	-26%	?
CC(=O)CCc1oc2c([N+](=O)[O-])cccc2c1-c1ccc(C)o1	11µM*	-1%	-1%	39%	-14%
C=CCNC1=C(Cl)C(=O)N(c2ccccc2Cl)C1=O	45µM*	?	-1%	-28%	-2%
C#CCOCCOCCOCCNc1nc(N2CCN(C(=O)C(Cc3ccc(O)cc3)n3cc(C(N)C(C)CC)nn3)CC2)nc(N2CCN(C(=O)C(Cc3ccc(O)cc3)n3cc(C(N)C(C)CC)nn3)CC2)n1 (centres undefined)	-13%	-5%	4%	175%	-3%
COCCn1c(SCc2cccnc2)nnc1-c1ccco1	28µM*	-8%	0%	-16%	-5%
CC(=O)SC(C[N+](=O)[O-])c1cn(C(C)=O)c2ccccc12 (centres undefined)	4.5µM*	3%	?	-19%	?
CC(=O)c1c(C)[nH]c(C(=O)CSc2nnc(-c3cccs3)n2Cc2ccccc2)c1C	-26%	0%	-4%	29%	-5%
CCOC(=O)c1ccc(N2C(=O)CC(N(C)CCc3ccc(OC)c(OC)c3)C2=O)cc1 (centres undefined)	45µM*	0%	-6%	122%	4µM*
N#Cc1cn(-c2ccccc2)nc1-c1cc2ccccc2oc1=O	9%	?	-1%	-21%	3%
CCc1ccc(NC(=O)c2nc(S(=O)(=O)Cc3ccccc3)ncc2Cl)cc1	6.3µM*	-11%	-20%	-28%	nt
O=C(O)c1cccc(Cn2c(Cl)c(/C=N/NC(=O)c3ccc(O)cc3)sc2=O)c1	32µM*	3%	11%	-20%	-2%
O=C1C(=O)N(C2CCS(=O)(=O)C2)C(c2cccc(O)c2)/C1=C(/O)c1ccc(Cl)cc1 (centres undefined)	56µM*	1%	-14%	-14%	4%
CCn1nc(C)cc1C(=O)Sc1ccc(C)cc1	18µM*	2%	6%	-2%	-10%
CC(=O)c1ccc(OCc2cc(C(=O)N(C)Cc3ccccn3)no2)cc1	13µM*	0%	nt	100%	2%
CCCCCC(=O)Cc1cc(O)cc2c1C(=O)Oc1cc(O)c(C(=O)O)c(CCCCC)c1O2	35µM*	-2%	?	-45%	9%
Cc1nc2cnc(N3CCOCC3)nc2n(C2CC2)c1=O	nt	nt	6%	nt	nt
O=C(CSc1ccc(-c2ccco2)nn1)Nc1ccccc1F	14µM*	-2%	nt	-31%	-4%
Oc1ccc(Cl)cc1C1=NNC(c2cccs2)C1 (centres undefined)	18µM*	5%	3%	-47%	-18%
CC(=O)NC(CC(=O)OCC(=O)c1cc(C)ccc1C)c1ccccc1 (centres undefined)	nt	nt	nt	51%	15%
O=C(CSc1nnnn1Cc1ccccc1)NCCc1ccccc1	3%	-3%	-3%	-4%	17%
COc1cccc(NC(=O)N[C@@H](Cc2ccccc2)C(=O)O)c1	-13%	3%	4%	2.2µM*	4%
CN1Cc2cccnc2N(C)Cc2cc(Cl)ccc21	7%	-13%	-8%	-12%	-26%
Nc1ccc(-c2c3ccc(=O)cc-3oc3cc(O)ccc23)cc1C(=O)O	?	?	-15%	-30%	-6%
CCOc1ccc(C2/C(=C(\O)c3c(C)[nH]c(C(=O)OC)c3C)C(=O)C(=O)N2CCN(C)C)cc1 (centres undefined)	1%	-10%	3%	-8%	-8%
SMILES	Sm TGR block	AmpC detergent	Giardia FBPA inh	AmpC no deterg	RE007 growth inh
CN(C)c1ccc(CNc2ccc3c(c2)ncn3C)cc1	35µM*	?	-17%	5%	7%
COc1ccc(-c2nn(CCC#N)cc2C=C(C#N)C#N)cc1	25µM*	-1%	?	1%	-4%
CCN(CC(=O)Nc1ccc2c(c1)CCC2)Cc1nc2ccccc2c(=O)[nH]1	50µM*	-2%	-21%	-11%	2%
CCn1c(CNC(=O)c2ccco2)nnc1SCCOc1ccccc1	-16%	-4%	2%	0%	-17%
COc1cc2c(cc1O)C(Cc1ccc(O)cc1)[N+](C)([O-])CC2 (centres undefined)	?	-8%	-8%	-5%	-10%
NC(=O)CS(=O)(=O)c1ccc(Cl)cc1	8%	3%	-1%	-8%	5%
O=C(/C=C/c1ccco1)Oc1cccc2cccnc12	?	-5%	-25%	-13%	?
Cc1ccc(CNC(=O)CCC2CCCN(C(=O)CCC(F)(F)F)C2)o1 (centres undefined)	13µM*	6%	0%	28%	7%
CCOC(=O)c1c(NC(=O)COc2ccc(OC)cc2)sc(C(=O)N(CC)CC)c1C	1%	-3%	nt	nt	nt
CCOC(=O)c1c(C)[nH]c(C=Nc2ccccc2)c1O	32µM*	0%	?	-7%	nt
Cc1ccc(C(=O)/C=C/c2cc(Br)cc(Br)c2O)o1	1.6µM*	5%	5%	-28%	-12%
O=[N+]([O-])c1ccc2c(c1)nc1n2CCN(c2ccccc2)C1	28µM*	1%	-6%	-38%	2%
CCCCOc1ccc(/C(O)=C2/C(=O)C(=O)N(CCCOC)C2c2ccncc2)cc1 (centres undefined)	-6%	-5%	21%	-13%	1%
Cc1ccc(Cl)cc1N1CCN(C(=O)c2ccc(CS(=O)Cc3ccc(Cl)cc3)o2)CC1 (centres undefined)	45µM*	-1%	nt	160%	6%
Cc1cc(N2CCCC2)ccc1NC(=O)COc1ccccc1	18µM*	?	nt	3%	16%
CC(C)CC(=O)N1CCN(Cc2ccc(Br)cc2)CC1	-3%	-1%	?	27%	7%
O=C(CNC(=O)/C(=C\c1ccc(Br)cc1)NC(=O)c1ccccc1)OCc1ccccc1	9%	-12%	3%	-41%	7%
Cc1nn(CC(=O)NCCCN2CCC(N3CCCCC3)CC2)c(=O)c2cc(-c3ccccc3)nn12	0%	-4%	-8%	0%	-9%
COc1ccc(C(=O)NC(=S)NCc2ccccc2)cc1	5µM*	-10%	-3%	-29%	-19%
Cc1ccccc1Nc1nc(CSc2nnc(-c3ccoc3C)n2C)cs1	35µM*	-11%	-1%	-11%	-3%[3.69 µM]
CCCNC(=O)c1noc2c1CCc1cc(OC)ccc1-2	-14%	3%	-9%	-46%	-5%
O=C1CC(c2ccc(O)c(O)c2)Oc2cc(O)cc(O)c21 (centres undefined)	40µM*	1%	-19%	-36%	4%
Cc1cc2nc(-c3ccc[nH]c3=O)[nH]c2cc1C	5%	0%	7%	-12%	7.1µM*

Bioassay records from PubChem BioAssay.
